# Source: PubChem BioAssay (The Scripps Research Institute Molecular Screening Center)
# MITF primary = inhibitors of human MITF; inhibition, % at 2.6 µM; AID 1259374; actives 0.91% (n = 650,000); AlphaScreen MITF homodimerization, bead proximity signal; in the data active means inhibition above about 50%;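 further: 0% = vehicle wells with protein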
# Target sequence (O75030 whole entry, looked up): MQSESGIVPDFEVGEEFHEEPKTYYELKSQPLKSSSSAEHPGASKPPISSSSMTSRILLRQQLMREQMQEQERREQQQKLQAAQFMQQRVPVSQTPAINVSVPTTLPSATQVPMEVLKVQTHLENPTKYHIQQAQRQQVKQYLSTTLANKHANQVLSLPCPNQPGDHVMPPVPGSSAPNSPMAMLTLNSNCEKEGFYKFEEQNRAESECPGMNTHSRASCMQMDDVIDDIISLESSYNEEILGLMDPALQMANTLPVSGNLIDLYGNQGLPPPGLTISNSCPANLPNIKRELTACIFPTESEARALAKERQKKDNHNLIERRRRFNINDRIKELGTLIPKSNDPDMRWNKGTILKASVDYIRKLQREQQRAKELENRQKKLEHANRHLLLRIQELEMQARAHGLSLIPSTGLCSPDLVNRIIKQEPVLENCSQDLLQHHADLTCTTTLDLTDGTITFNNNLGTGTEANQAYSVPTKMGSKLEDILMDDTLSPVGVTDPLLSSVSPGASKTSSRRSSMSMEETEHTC
# TEAD-YAP block = TEAD-YAP interaction inhibition; inhibition, % at 9.12 µM; actives 1.4% (n = 640,000); HEK-TIYL cells, TEAD-Gal4/YAP UAS-luciferase luminescence; in the data active means inhibition above about 32%;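 further: 0% = median of test compound wells and 100% = reference inhibitor wells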
# GPR151 ag = human GPR151 activation | Q8TDV0 | PathHunter beta-arrestin GPR151 cells, luminescence | activation, % at 11.2 µM | actives 1% (n = 650,000); in the data active means activation above about 4.9%;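 further: 0% = median of compound wells and 100% = cells with positive control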
# FBW7 act = activators of human E3 ligase FBW7; Q969H0; AlphaScreen FBW7–phospho-cyclin E peptide binding, activator screen; normalized activity (activation), % at 26.1 µM; actives 0.13% (n = 650,000); AID 1259310; in the data active means normalized activity above about 1.9%;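 further: purified mutant Fbw7 with reduced substrate affinity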
# The depositor's hits bear a star. Compounds with a hit are over-represented: about 3.4% of the library has one in this group of screens.
SMILES,MITF primary,TEAD-YAP block,GPR151 ag,FBW7 act
COc1cc(C=Nc2ccc(I)cc2)c([N+](=O)[O-])cc1OC,-14,12,-1,0
COc1cc(OC)c2c(c1)C1C=CCC1C(c1ccc(C(=O)O)cc1)N2 (stereo not drawn),73*,-1,0,-1
COc1cccc(C2C=C(c3ccc(C)cc3)Nc3ncnn32)c1 (stereo not drawn),16,54*,2,0
CC(=O)Nc1ccc(NC(=O)c2cccc(N3CCN(c4ccccn4)CC3)n2)cc1,-10,36*,1,0
N#C/C(=C\c1cc([N+](=O)[O-])ccc1Cl)c1nn(CCO)c(N)c1C#N,10,67*,0,0
CSc1nsc(NC(=O)c2ccc(F)cc2F)n1,2,-64,-10,0
CC(=O)Nc1ccc(Nc2nc(-c3ccc(C(=O)N4CCN(C)CC4)cc3)nc3c2ncn3-c2ccsc2)cc1,2,36*,1,0
N#C/C(=C\c1ccc(Cl)c([N+](=O)[O-])c1)c1nn(CCO)c(N)c1C#N,8,1,0,0
O=C(Nc1sc2c(c1C(=O)O)CCCCC2)c1ccccc1,14,46*,-9,0
O=Cc1ccccc1-c1ccc(OCc2ccccn2)nc1,12,-13,0,0
CC(=O)N(Cc1ccc(F)cc1)C1=C(Cl)C(=O)c2ccccc2C1=O,10,13,-3,0
CCCS(=O)(=O)N1CCN(C(=O)COc2cccc(C)c2)CC1,6,4,-1,0
FC(F)(F)c1cccc(CNc2nc(-c3ccc(N4CCOCC4)nc3)nc3nc[nH]c23)c1,10,3,1,18*
C/C(=N\NC(=O)c1nnn(-c2nonc2N)c1-c1ccccc1)c1ccccc1O,22,44*,-1,0
CCOCCOC(=O)C1=C(C)NC2=C(C(=O)CC(c3ccc(Cl)cc3)C2)C1c1ccc(Cl)cc1Cl (stereo not drawn),2,9,1,0
O=c1c2c3c(sc2n2cnnc2n1Cc1ccccc1)CCCC3,18,-5,0,1.9*
O=C(Nc1ccccc1F)c1cnc2ccccn2c1=O,9,54*,-2,0
C/C(=N\NC(N)=S)c1ccc(Cl)cc1Cl,6,34*,1,0
CCCNc1nc(N2CCN(c3ccccn3)CC2)nc2c1ncn2-c1ccccc1,0,40*,-1,0
O=C(NCCCN1CCOCC1)C(Cc1ccccc1)NS(=O)(=O)c1ccc(Cl)cc1 (stereo not drawn),-1,1,-1,2.4*
Cc1ccc2nc(-c3ccc(F)cc3)cn2c1,-16,93*,-10,0
Nc1nonc1C(=O)N/N=C\c1ccc(O)c(O)c1,-5,2,-5,0
Oc1c(Br)cc(Br)c2cccnc12,21,8,0,0
COc1ccccc1NC(=O)c1c(Cl)nc(Cl)c(Cl)c1Cl,8,64*,1,1
Cc1ccc(S(=O)(=O)NOCONS(=O)(=O)c2ccc(C)cc2)cc1,18,2,-1,1
SMILES,MITF primary,TEAD-YAP block,GPR151 ag,FBW7 act
Cc1cc(S(=O)(=O)ON2C(=O)c3cccc4cccc(c34)C2=O)ccc1F,15,-5,0,0
CC(=O)c1cccc(-c2nc(NCCc3ccc(O)cc3)c3ncn(C(C)C)c3n2)c1,-8,63*,-1,0
Cc1c(C(=O)Nc2ccc3c(c2)OCO3)oc2ccc3c(c12)C(=O)CC(C)(C)O3,1,42*,0,0
Cc1ccc(C(=O)[C@@H]2[C@@H](c3ccsc3)C(C#N)(C#N)[C@H]3C=Cc4ccccc4N23)cc1,-4,6,-1,0
CCOC(=O)c1ccc2c(c1)[C@@H]1C=CC[C@@H]1[C@H](c1ccc(C(=O)O)cc1)N2,52*,7,-1,-1
CC(=O)c1nn(-c2ccc([N+](=O)[O-])cc2)cc1C(=O)c1cccs1,13,-1,-1,0
CC(C)N(CCCNC(=O)Cn1c2ccccc2c2cn[nH]c(=O)c21)Cc1ccccc1,-12,5,5,0
CCOc1cc(CN2CCN(Cc3ccc(F)cc3)CC2)ccc1OC,34,-5,4,0
CNC(=O)c1cncnc1Nc1cc(NC(=O)Cc2ccc(OC)cc2)ncc1C(F)(F)F,7,54*,1,0
O=C(Nc1nc2ccccc2[nH]1)c1ccc(Cl)cc1Cl,-10,84*,-11,0
Cc1ccccc1/C=C1\SC(=Nc2ccccc2Cl)NC1=O,-3,45*,0,0
O=C(NC1CCCC1)c1cc(-c2cccc(O)c2)on1,-4,70*,0,0
c1ccc2c(c1)CCN(c1nccc(Nc3ccc(N4CCOCC4)cc3)n1)C2,7,41*,1,0
Cc1cc2c(cc1C)NC(c1cc3c(cc1[N+](=O)[O-])OCO3)C1=C(CC(C)(C)CC1=O)N2 (stereo not drawn),4,72*,-1,0
COc1ccccc1N1CCN(c2c(-c3ccccc3)c(=O)c2=O)CC1,-4,67*,-2,0
Cc1cccc2cc(CN(Cc3ccco3)C(=O)C(F)(F)F)c(=O)[nH]c12,-16,61*,-1,0
O=[N+]([O-])c1ccc(Oc2ccccc2O)c2c1no[n+]2[O-],66*,-13,-3,-2
CC(=O)c1ccc(NC(=O)Cn2c(-c3nonc3N)nc3ccccc32)cc1,4,5,0,0
Cc1cc(C)c2c(N)c(C(=O)Nc3ccccn3)sc2n1,-2,95*,-5,0
COc1ccc(NC(=O)C2(N(Cc3ccccc3)C(=O)Cc3nc(N)n[nH]3)CCCCC2)cc1,22,-6,-2,0
CC(C)n1cnc2c(NCc3cccc(C(F)(F)F)c3)nc(NCc3cccnc3)nc21,13,40*,0,0
COc1cccc(C2CC(c3c(O)cc(C)oc3=O)=NCCS2)c1OC (stereo not drawn),-9,42*,2,0
O=C(c1cccnc1)N1C2C=CC(C2)C1(C(F)(F)F)C(F)(F)F (stereo not drawn),33,5,-2,0
O=C(NCCc1ccc(F)cc1)C(=O)Nc1cccc(Cl)c1,6,11,0,0
CC(=O)c1cccc(-c2nc(NCCN(C(C)C)C(C)C)c3ncn(-c4ccccc4)c3n2)c1,-1,15,0,0
CCOc1ccc(C(=O)c2cc([N+](=O)[O-])ccc2N2CCOCC2)cc1,9,60*,0,0
O=C(CSc1nc2ccccc2c(=O)n1CCCN1CCCCC1)Nc1nccs1,5,42*,1,0
Cn1c(=NC(=O)c2cccs2)sc2cc3c(cc21)OCCO3,-14,26,0,0
CN(C)CCNC(=O)c1cc2c(s1)-c1ccccc1SC2,1,-33,-3,0
